Experimental data taken from the supplement of paper PMC6555819.

How the values were obtained:
Assay in all cases: PBM binding z-score (relative to random genomic background probes); higher = stronger binding; sequences stand for … in GC…GCGATTGACAGCGTAGAATGAAGG
[1] = test system: FXR:RXRa (NR concentration 270 nM, RXRa partner concentration 90 nM)
Method in brief: (§1)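 On custom Agilent 4×180K arrays, double-stranded probes with 34-nt variable regions carried direct-repeat seeds, single-nucleotide variants, half-site ablations or random human genomic background. Ligand-free nuclear receptor dimers were applied for 1 h, and binding was read with antibodies against each partner (one per run). Binding z-scores come from regression-normalized fluorescence, with the random background probes as reference.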

[2] = test system: LXRa:RXRa (NR concentration 270 nM, RXRa partner concentration 90 nM)
Method in brief: as §1

[3] = test system: LXRa homodimer (NR concentration 270 nM)
Method in brief: as §1

[4] = test system: LXRb:RXRa (NR concentration 270 nM, RXRa partner concentration 90 nM)
Method in brief: as §1

[5] = test system: LXRb homodimer (NR concentration 270 nM)
Method in brief: as §1

[6] = test system: PPARa:RXRa (NR concentration 270 nM, RXRa partner concentration 90 nM)
Method in brief: as §1

[7] = test system: PPARg:RXRa (NR concentration 180 nM, RXRa partner concentration 90 nM)
Method in brief: as §1

[8] = test system: PPARg:RXRa 270nM:90nM, anti-RXR (NR concentration 270 nM, RXRa partner concentration 90 nM)
Method in brief: as §1

[9] = test system: PPARg:RXRa 30nM:10nM, anti-RXR (NR concentration 30 nM, RXRa partner concentration 10 nM)
Method in brief: as §1

[10] = test system: PPARg:RXRa 90nM:30nM, anti-RXR (NR concentration 90 nM, RXRa partner concentration 30 nM)
Method in brief: as §1

Row | Sequence | PBM binding z-score [1] | PBM binding z-score [2] | PBM binding z-score [3] | PBM binding z-score [4] | PBM binding z-score [5] | PBM binding z-score [6] | PBM binding z-score [7] | PBM binding z-score [8] | PBM binding z-score [9] | PBM binding z-score [10]
1 | TGAATGAGGTTATAAGATCAGAGAACGTTGCAAA | 1.28 | 1.23 | -0.332 | 0.897 | -0.296 | 2.62 | 1.45 | 1.83 | 1.04 | 1.35
2 | TCAGACAGGTGAAGTTAACTCAGGTACGCAGTCG | 0.865 | 0.967 | 0.0333 | 0.725 | -0.0783 | 1.17 | 0.534 | 2.18 | 3.93 | 2.75
3 | CTACCAAGGTGAACTAGGTCGTTGATTACTATTC | 1.2 | 1 | 0.238 | 1.61 | -0.516 | 2.59 | 1.12 | 1.6 | 0.168 | 1.05
4 | ATCTCTAGGTAAAGATCAGTGAAAGATCGATAGA | 0.248 | 0.153 | 0.0101 | 0.0437 | 0.463 | 0.624 | 1.04 | 1.14 | 0.487 | 0.992
5 | ATCTCTAGGTAAAACTTCAGTGAATCCCGAGGAT | 0.0366 | 0.047 | -0.183 | -0.182 | 0.628 | 0.249 | 0.323 | 0.56 | 0.176 | 0.539
6 | CCTGCTAGGTCAATGGTCAGTTAAAGCAGCTCGC | 3.02 | 2.09 | 0.0181 | 1.53 | -0.0412 | 3.22 | 4.36 | 4.88 | 2.78 | 4.69
7 | CATACAGGGTCAGCTAGGCCAGAGGAGGGACGGC | 4.49 | 3.1 | -0.068 | 2.08 | 0.388 | 4.31 | 3.63 | 2.81 | 0.595 | 1.67
8 | GGAACGAGGGAAAGTTGATAGCAGAGTTTGATGG | -0.31 | -0.575 | -0.354 | -0.799 | -0.711 | -0.252 | 0.626 | 0.9 | 0.276 | 0.845
9 | TGAATGAGGTTAAGGATCAGGGAACGTGGCGTCG | 1.99 | 1.74 | -0.343 | 1.01 | 0.386 | 3.28 | 3.12 | 4.57 | 2.71 | 4.12
10 | TCATATAGGTAAAGGTGAAAGTTGAACGATATGA | 1.54 | 1.75 | 0.158 | 1.89 | -0.399 | 4.3 | 5.92 | 5.66 | 5.22 | 5.99
11 | CGTCCAAGGTCAGCAGATCAGTGAAAGCGACGTG | 5.09 | 3.1 | -0.179 | 2.21 | -0.172 | 3.95 | 2.5 | 2.9 | 0.511 | 1.51
12 | CCTATTACTTGACCATAAGGGCAACCGAAGCTCG | 1.19 | 0.716 | 0.834 | 1.06 | 1.31 | 0.711 | 0.8 | 0.339 | 0.281 | 0.247
13 | CGTTACGGGTCAAGGTTATAGCACGGGTGGTACG | 5.94 | 3.83 | 0.0546 | 3.09 | -0.0956 | 5.35 | 4.95 | 4.72 | 1.51 | 3.37
14 | ATCTCTAGGTAAGACTCAGTTCAGTGATGAACGC | 0.343 | 0.402 | 0.634 | 0.249 | 0.676 | 0.268 | 0.294 | 0.427 | 0.243 | 0.302
15 | TAGCCTAGGTCATGTGGGCCAGTATAGTGTCGGC | 4.35 | 2.97 | 0.553 | 1.85 | 0.185 | 3.53 | 2.11 | 2.75 | 0.388 | 1.46
16 | CCTAGCAGGCCAATCTGGGTCACTCACGGCTTGA | 0.571 | 1.17 | -0.195 | 0.493 | -0.78 | 2.81 | 1.85 | 1.92 | -0.256 | 1.18
17 | TGAATGAGGCTAAAGATCAGGGAACGTGGCGTCG | -0.481 | -0.541 | -0.699 | -0.926 | -0.646 | 1.97 | 2.96 | 4.9 | 3.03 | 4.67
18 | CGTCCAAGGTCAGCAGGTCAGTTAAAGCGACGTG | 6.18 | 4.17 | 0.53 | 3.54 | -0.0511 | 4.97 | 4.14 | 4.73 | 1.44 | 3.28
19 | TTTATTAGTTGATTAGGGCAACCGAAACAGCGGA | 0.664 | 0.617 | 0.865 | 0.942 | 1.33 | 1.15 | 0.565 | 1.71 | 1.69 | 1.72
20 | CCTTACGGGTCACGAGGTTATAGCGCGACGAGCG | 7 | 4.91 | 0.435 | 3.79 | -0.01 | 6.01 | 7.42 | 6.71 | 3.03 | 5.28
21 | TCGAGTAGGTTACCAATCGGGCATTCAGCTTTCT | -0.222 | 0.961 | -0.836 | -0.125 | -1.27 | 0.717 | -0.0284 | 1.08 | 1.26 | 1.27
22 | CCTTACGGGTCACTGACAGGATATAGCATTTGGA | 5.3 | 3.68 | 0.191 | 3.28 | -0.185 | 5.22 | 4.58 | 4.24 | 1.5 | 2.88
23 | GCTTGCGGGTCAAAGGTTATAGCATGAATAGAAT | 7 | 5.1 | 0.347 | 5.46 | -0.491 | 7.24 | 11.2 | 9.57 | 9.43 | 9.99
